Source: PubChem
CYP2C19 act: cytochrome P450 2C19 (human) activation; activation factor at 5 µM; AID 1025; 96,000 tested, under 10 active; recombinant CYP2C19, luciferin-H EGE luminescence; stronger effect = higher value; 0 = fully inhibited enzyme, 1 = untreated enzyme;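 active means activation factor of at least 2 at 5 µM in the primary screen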
CYP2C9 act: CYP2C9 (human) activation; activation factor at 5 µM; 96,000 compounds, 1.4% hits; recombinant CYP2C9, luciferin-H conversion, luminescence; stronger effect = higher value; factor 1 = untreated enzyme, 0 = blocked; P11712;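 active means activation factor of 2 or more for CYP2C9 at a 5 µM dose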
CYP2C19 inhib: blocks human cytochrome P450 2C19; CYP2C19 Supersomes, luciferin-H EGE luminescence, 30 min; inhibition, % at 5 µM; 96,000 compounds, 21% hits; AID 778;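 active means CYP2C19 inhibition above a set limit at 5 µM in the primary screen, cut at about 50% in these data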
CYP2C9 inh: human CYP2C9 inhibition; 96,000 compounds, 20% hits; CYP2C9 Supersomes, luciferin-H conversion, luminescence; AID 777; inhibition, % at 5 µM; P11712;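 active means blocking of liver enzyme CYP2C9 beyond about 50% at 5 µM, limit read from the data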
Cav32 inh: inhibitors of human Cav3.2 T-type calcium channel. Cav3.2-expressing cells, Fluo-4 calcium fluorescence FDSS; stronger effect = lower value. O95180. B-score at 10 µM. 100,000 compounds, 4% hits;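 active means single-dose well whose peak fluorescence ratio is a statistical outlier from its plate by either plate-standardised score or position-corrected B-score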
Large screens that a line does not name were inactive. This is a sample that favours compounds with a hit; in the whole collection about 27% have one here.

COc1ccc(N2C(=O)CCC(C(=O)Nc3cccc(C)n3)C2c2ccc(OC)c(OC)c2)cc1 (stereo unspecified)	none
COc1cccc(-c2noc(CCC(=O)NC3CCCCC3)n2)c1	none
CC(C)Cn1c(N)c(C(=O)COC(=O)CC23CC4CC(CC(C4)C2)C3)c(=O)n(C)c1=O	CYP2C19 inhib 62.7, CYP2C9 inh 84.6
Brc1ccc(C2=NC(Cc3ccccc3)CO2)cc1 (stereo unspecified)	none (no result: CYP2C19 act, CYP2C9 act, CYP2C19 inhib, CYP2C9 inh)
COc1ccc([C@@H]2Sc3ccccc3N(CCN(C)C)C(=O)[C@@H]2OC(C)=O)cc1	none (no result: CYP2C19 act, CYP2C9 act, CYP2C19 inhib, CYP2C9 inh)
Cc1ccc(N2C(=O)C(Cl)=C(NCCO)C2=O)c(C)c1	none
O=C(NC1CCCC1)C(c1ccncc1)N(Cc1cccs1)C(=O)c1csnn1 (stereo unspecified)	CYP2C9 inh 53.7
COc1ccc(OC)c(NC(=O)CSc2nnc(Cc3cccn3C)n2CCc2ccccc2)c1	none
CC1CCN(CCc2nc3cc(NC(=O)NC4CCCCC4)ccc3n2C)CC1	none
C=CCn1c(NCCO)nc2sc3c(c2c1=O)CCC3	none
Cc1noc(C)c1COC(=O)c1cccc(S(=O)(=O)N2CCCCCC2)c1	CYP2C19 inhib 91, CYP2C9 inh 96
Cc1[nH]c2ccc(F)cc2c(=O)c1SC(F)(F)C(F)F	none
COc1ccc(-c2csc(NC(=O)C3CCCCN3S(=O)(=O)c3ccccc3)n2)cc1 (stereo unspecified)	CYP2C9 inh 88, Cav32 inh -6.2
CCC(=O)N1CCN=C1SCc1ccccc1	none
CCn1c(SCC(=O)Nc2ccc3c(c2)OCCO3)nnc1-c1ccccn1	none
COc1cc(CNCc2ccncc2)cc(Br)c1OCc1ccccc1F	CYP2C19 inhib 86, CYP2C9 inh 91
CSC1=C(C#N)C(c2ccccc2Cl)C(C(C)=O)=C(C)N1 (stereo unspecified)	none (no result: CYP2C19 act, CYP2C9 act, CYP2C19 inhib, CYP2C9 inh)
Cc1ccc(S(=O)(=O)Nc2ccc3c(c2)nc(CN2CCCC2)n3C)cc1	none
O=C(Nc1nc2ccc(S(=O)(=O)N3CCCC3)cc2s1)c1cccs1	none
COc1cc2[nH]c(-c3cccc(F)c3)cc(=O)c2cc1OC	none (no result: CYP2C19 act, CYP2C9 act, CYP2C19 inhib, CYP2C9 inh)
Cc1cc(OCC(=O)c2ccc(F)cc2)ccc1N1C(=O)CCC1=O	none
O=C(Nc1nc2ccccc2s1)C1CCCN1S(=O)(=O)c1ccc(Cl)cc1 (stereo unspecified)	CYP2C19 inhib 96, CYP2C9 inh 97, Cav32 inh -5.3
Cc1ccc(OCc2nc(-c3ccccc3)no2)c(C)c1	CYP2C19 inhib 72, CYP2C9 inh 59
Cc1ccc(S(=O)(=O)NCC(=O)N2CCC(C)CC2)cc1	CYP2C19 inhib 72
O=C(NCc1ccccc1)C(c1ccco1)N(C(=O)c1cnccn1)c1ccc(F)cc1 (stereo unspecified)	none (no result: Cav32 inh)
CCOc1ccc(S(=O)(=O)Nc2cc(Cl)ccc2O)cc1	CYP2C19 inhib 100, CYP2C9 inh 100
CC1(C)Nc2ccccc2N(CCC(=O)N2CCOCC2)C1=O	none
COCC(=O)Oc1c(S(=O)(=O)c2ccc(C)cc2)c(C)nn1-c1ccccc1	CYP2C9 inh 81
O=C(/C=C/c1ccc2ccccc2c1)c1ccoc1	CYP2C19 inhib 58
Cn1cccc1-c1nc2ccc(NC(=O)c3ccccc3)cc2[nH]1	CYP2C19 inhib 78, CYP2C9 inh 68
CCN(C1CCCCC1)S(=O)(=O)c1ccc(S(=O)(=O)N2CCN(CCC#N)CC2)cc1	none
Cc1ccccc1Cn1ccc(NC(=O)c2cnn3c(C(F)(F)F)cc(-c4ccco4)nc23)n1	CYP2C9 inh 61
C=CCN1C=CC(=O)CC1	none (no result: CYP2C19 act, CYP2C9 act, CYP2C19 inhib, CYP2C9 inh)
CC(NC(=O)CSc1nc2ccccc2c(=O)n1CCCO)c1ccccc1 (stereo unspecified)	CYP2C19 inhib 72, CYP2C9 inh 90
O=C1CCC(=O)N1c1nc2n(n1)C(c1ccccc1)C=C(c1ccc(Br)cc1)N2 (stereo unspecified)	CYP2C9 inh 61 (no result: Cav32 inh)
CCOc1cc(CNCCO)c(Cl)cc1OCC(=O)NCCc1ccccc1	CYP2C19 inhib 58.1
O=C(/C=C/c1c(Cl)cccc1Cl)Nc1ccncc1	CYP2C19 inhib 93.7, CYP2C9 inh 93.1
Cc1ccc2c(n1)CC(C)(C)C/C2=N\O	none (no result: CYP2C19 act, CYP2C9 act, CYP2C19 inhib, CYP2C9 inh)
O=C1C(C=Nc2ccccc2O)=C(O)c2ccccc21	none
CC1(OC(=O)C2CCCC2)C(=O)C=C2C=C(c3ccsc3)N(CCc3c[nH]c4ccccc34)C=C2C1=O (stereo unspecified)	none (no result: CYP2C19 act, CYP2C9 act, CYP2C19 inhib, CYP2C9 inh)
O=C(c1cccc(Br)c1)N1CCN(C(=O)c2cccc(Br)c2)CC1	none (no result: CYP2C19 act, CYP2C9 act, CYP2C19 inhib, CYP2C9 inh)
O=C(CSc1nnc(-c2cccs2)n1-c1ccccc1)N1CCCc2ccccc21	CYP2C9 inh 85
CCCCCCn1c(CN2CCCCC2C)nc2c1c(=O)n(C)c(=O)n2C (stereo unspecified)	none (no result: CYP2C19 act, CYP2C9 act, CYP2C19 inhib, CYP2C9 inh)
O=C(CSc1nnnn1-c1ccc2c(c1)OCCO2)N1CCc2ccccc21	none
Cc1[nH]c(=O)[nH]c(=O)c1S(=O)(=O)N1CCCC(C(=O)N2CCC(Cc3ccccc3)CC2)C1 (stereo unspecified)	CYP2C19 inhib 53
O=Cc1cccc(OC(=O)c2ccc(Cl)cc2Cl)c1	none
Nc1nc2ccc(N3CCOCC3)cc2s1	none
CCCCCCOc1ccc(-c2ccc(C#N)cn2)cc1	none
O=C(N/N=C/c1ccncc1)c1cc([N+](=O)[O-])cc([N+](=O)[O-])c1O	CYP2C19 inhib 56, CYP2C9 inh 100 (no result: Cav32 inh)
Cc1ccc(C(=O)Nc2ncnc3sc4c(c23)CCCCC4)cc1	none
Cc1c(NC(=O)C(C)N2CC(C)OC(C)C2)c(=O)n(-c2ccccc2)n1C (stereo unspecified)	none
CC1(C)OC(=O)C(=CNCC(=O)NCC(=O)O)C(=O)O1	none
Cc1ccc(N(CC(=O)N2CCc3ccccc32)S(=O)(=O)c2cccs2)cc1	none
COc1ccc(C(C)=O)cc1COC(=O)c1ccc(OCc2c(C)noc2C)cc1	CYP2C19 inhib 88, CYP2C9 inh 76
CCOC(=O)c1[nH]c(C)c(C(=O)Nc2ccccc2C)c1C	CYP2C19 inhib 56
COc1ccc2[nH]c3ccccc3c2c1	CYP2C19 inhib 55 (no result: Cav32 inh)
CCOC(=O)N1CCN(Cc2cccs2)CC1	CYP2C19 inhib 90
COc1ccc(-c2noc(CN(C(=O)c3cccs3)C(C)C)n2)cc1	CYP2C9 inh 68
CCN(CCCNC(=O)CN(C)S(=O)(=O)c1cccc2nsnc12)c1ccccc1	CYP2C9 inh 74 (no result: Cav32 inh)
O=C(C1CCCN(S(=O)(=O)c2ccc(Cl)cc2)C1)N(Cc1cccs1)C1CC1 (stereo unspecified)	CYP2C19 inhib 69, Cav32 inh -5.6
CCN(CC)S(=O)(=O)c1ccc(NC(=O)C(OC)c2ccccc2)cc1 (stereo unspecified)	CYP2C9 inh 55
COC(=O)CSc1snnc1-c1ccc(F)cc1	CYP2C19 inhib 66.3
CN1C=CC=C/C1=C1\SC(=S)N(c2ccccc2)C1=O	none (no result: Cav32 inh)
COc1ccc(C(=O)COC(=O)CCN2C(=O)C3C4CC(C(Br)C4Br)C3C2=O)cc1 (stereo unspecified)	none
CCN(CC(=O)Nc1c(C(=O)OC)[nH]c2ccc(Cl)cc12)c1ccc2c(c1)OCO2	CYP2C19 inhib 88, CYP2C9 inh 97
Oc1ccccc1-c1n[nH]c(=S)n1Cc1ccco1	none
CCSc1nnc(-c2cccnc2)n1-c1ccc(Cl)c(C)c1	none
Nc1cc(=O)nc(SCC(=O)NC2CCCCC2)n1-c1ccccc1	none
Cc1ccc(CNC(=O)CSc2nnnn2C)cc1	none
COc1ccc(-c2n[nH]c(=S)n2C2CCCCC2)cc1	CYP2C19 inhib 79
